Results reported in PubChem BioAssay (Tox21).
Inconclusive results are not listed. A call without a number means that no potency is given here. Activity calls are given as the source filed them. Calls follow the shape of the dose curve; as a rule, active = well fitted activation curve with a large enough effect in the signal ratio in the repeat runs (not every such curve was filed as active); inconclusive = weak or mixed curves, or effect the other way; inactive = no such curve, though single readings can be large or run the other way; the % refers to the signal ratio.

biological target: Peroxisome proliferator-activated receptor gamma (Homo sapiens) (UniProt P37231); assay: qHTS assay to identify small molecule agonists of the peroxisome proliferator-activated receptor gamma (PPARg) signaling pathway (AID 743094); settings: HEK293H PPARg-UAS-bla, beta-lactamase FRET ratio, 17 h; series mostly up to 57 µM
Sequence (P37231 whole entry, looked up): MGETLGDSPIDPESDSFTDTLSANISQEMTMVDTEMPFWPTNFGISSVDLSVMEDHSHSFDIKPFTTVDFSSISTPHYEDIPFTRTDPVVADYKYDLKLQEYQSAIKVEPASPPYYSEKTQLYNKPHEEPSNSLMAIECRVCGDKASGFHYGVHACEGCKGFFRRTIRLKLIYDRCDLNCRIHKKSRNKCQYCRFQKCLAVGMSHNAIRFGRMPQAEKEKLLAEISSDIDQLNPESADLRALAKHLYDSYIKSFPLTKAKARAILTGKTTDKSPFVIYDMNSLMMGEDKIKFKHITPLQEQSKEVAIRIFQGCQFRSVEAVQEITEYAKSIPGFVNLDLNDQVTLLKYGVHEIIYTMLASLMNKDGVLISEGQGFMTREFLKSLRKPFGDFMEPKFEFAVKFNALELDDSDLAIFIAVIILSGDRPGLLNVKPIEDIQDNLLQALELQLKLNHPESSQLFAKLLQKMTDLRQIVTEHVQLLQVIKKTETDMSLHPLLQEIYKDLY
Excerpt: U.S. Tox21 Program National Center for Advancing Translational Sciences [NCATS] NIH Chemical Genomics Center [NCGC] U.S. Environmental Protection Agency [EPA] National Institutes of Environmental Health Sciences [NIEHS] National Toxicology Program [NTP] U.S. Food and Drug Administration [FDA] Tox21 Assay Overview: The peroxisome proliferator-activated receptors (PPARs) are lipid-activated transcription factors of the nuclear receptor superfamily with three distinct subtypes namely PPAR alpha, PPAR delta (also called PPAR beta) and PPAR gamma (PPARg). All these subtypes heterodimerize with Retinoid X receptor (RXR) and these heterodimers regulate transcription of various genes. PPAR-gamma receptor (glitazone receptor) is involved in the regulation of glucose and lipid metabolism. To identify the compounds that activate PPAR-gamma signaling, GeneBLAzer PPAR gamma UAS-bla HEK293H cell line (Invitrogen, Carlsbad, CA, USA) containing a beta-lactamase reporter gene under control of the control of an upstream activator sequence (UAS) stably integrated into HEK293H cells was used to screen Tox21 compound library.
Tox21 Assay Protocol Summary: PPARg-bla cells were dispensed at 3000 cells/6uL/well in 1536-well black wall/clear bottom plates using a Multidrop Combi (Thermo Fisher Scientific, Waltham, MA) dispenser. After the assay plates were incubated at 37C and 5% CO2 for 5 h, 23 nL of compounds dissolved in DMSO, positive controls or DMSO only was transferred to the assay plate by a Pintool station (Kalypsys, San Diego, CA). The assay plates were incubated at 37C for 17 h. After 1 uL of LiveBLAzerTM B/G FRET substrate was added using a Bioraptr Flying Reagent Dispenser (FRD) workstation (Beckman Coulter, Indianapolis, IN, USA), the plates were incubated at room temperature for 1 h, and fluorescence intensity was measured by an Envision plate reader (PerkinElmer, Shelton, CT).

Compound	Potency
Cc1ncc(COP(=O)(O)O)c(C=O)c1O	inactive
Cc1ccccc1N=C(N)N=C(N)N	inactive
O=C(O)CNC(=O)c1ccc(CO)o1	inactive
CCC(C(=O)NC(=O)NC(C)=O)c1ccccc1 (stereo not given)	inactive
COc1cc(-c2ccc(=O)[nH]n2)ccc1OC(F)F	inactive
CCN1C=CN(C)C1C (stereo not given)	inactive
C=COCC1CCC(COC=C)CC1 (stereo not given)	inactive
CCN(Cc1ccccc1)c1ccccc1	inactive
CC(C)CC(C)(N)C#N (stereo not given)	inactive
CN1CC(=O)N/C1=N/C(=O)Nc1cccc(Cl)c1	inactive
Nc1c2c(nc3c1CCC3)CCCC2	inactive
NCCCC[C@H](N[C@@H](CCc1ccccc1)C(=O)O)C(=O)N1CCC[C@H]1C(=O)O	inactive
CO/N=C(\C(=O)N[C@@H]1C(=O)N2C(C(=O)O)=C(CSc3nc(=O)c(O)nn3C)CS[C@H]12)c1csc(N)n1	inactive
C1CCC2(CCCCO2)OC1	inactive
c1ccc(CCc2ccccc2)cc1	inactive
CC(=O)NC(=O)c1ccccc1O	inactive
CCN(CC#N)c1cccc(C)c1	inactive
CC(=O)N[C@H]1[C@H]([C@H](O)[C@H](O)CO)OC(C(=O)O)=C[C@@H]1N=C(N)N	inactive
CC(=O)O[C@@]12CO[C@@H]1C[C@H](O)[C@@]1(C)C(=O)[C@H](O)C3=C(C)[C@@H](OC(=O)[C@H](O)[C@@H](NC(=O)OC(C)(C)C)c4ccccc4)C[C@@](O)([C@@H](OC(=O)c4ccccc4)[C@H]21)C3(C)C	inactive
CC(C)(C)OC(=O)c1cccc(N)c1	inactive

Compound	Potency
CN(C)C(=O)Oc1cccc([N+](C)(C)C)c1	inactive
COc1cc(C(=O)OC(COCCC(C)C)CN2CCOCC2)cc(OC)c1OC (stereo not given)	inactive
Cc1ccc(C(=O)Nc2ccc(S(=O)(=O)O)c3cc(S(=O)(=O)O)cc(S(=O)(=O)O)c23)cc1NC(=O)c1cccc(NC(=O)Nc2cccc(C(=O)Nc3cc(C(=O)Nc4ccc(S(=O)(=O)O)c5cc(S(=O)(=O)O)cc(S(=O)(=O)O)c45)ccc3C)c2)c1	inactive
[O-][n+]1cccc(CO)c1	inactive
COCCOC[C@H](CC1(C(=O)NC2CCC(C(=O)O)CC2)CCCC1)C(=O)Oc1ccc2c(c1)CCC2 (stereo not given in full)	inactive
CCOCC(C)O (stereo not given)	inactive
CN1[C@@H]2CC[C@H]1CC(OC(=O)C(O)c1ccccc1)C2 (stereo not given in full)	inactive
CCCCCCCCN1CCCC1=O	inactive
CCOC(=O)COC(=O)c1ccccc1C(=O)OCC	inactive
CC(C#N)(CCC(=O)O)N=NC(C)(C#N)CCC(=O)O (stereo not given)	inactive
CCCCN1C=CN(C)C1	inactive
O=C(O)CNC(=O)c1ccccc1	inactive
CC(C)(C)c1ccc(-c2ccc(C(C)(C)C)cc2)cc1	inactive
CCCCCCC#CC(=O)OC	inactive
O=C(O)c1cc(C(=O)O)cc(C(=O)O)c1	inactive
Cc1ccc(-c2ncc(Cl)cc2-c2ccc(S(C)(=O)=O)cc2)cn1	inactive
CCCCCCCCCCCCSC	inactive
CCCCCCCCCCCCCCCCCCO	inactive
CC(C)[C@H]1CC[C@@H](C)CC1=O	inactive
CC(C)C[C@@H](N)C(=O)O	inactive
